Measured values published in PubChem BioAssay AID504329 (Southern Research Specialized Biocontainment Screening …, 2011).
About 1,000 (0.29%) of roughly 340,000 compounds were called active. Rule as the data show it: inconclusive = inhibition above about 27% without an active follow-up result; inactive = below that. The list is a sample of the results. Measured potencies and affinities stand elsewhere.

Assay: H1N1 influenza NS1A inhibitors, functional cell based assay (AID 504329)
Settings: percent inhibition, at 12.5 µM, active compounds read high

SMILES	inhibition
CCCOc1ccc(CNC(=O)C2CCN(c3nnc(N4CCCC4=O)s3)CC2)cc1	-2.57% (inactive)
Cc1ccccc1NC(=O)c1c(Cl)nc(C)c(Cl)c1C	-3.05% (inactive)
O=C(NCc1ccncc1)C1CCC(=O)N(CCc2ccc(Cl)cc2)C1 (stereo not drawn)	-3.67% (inactive)
Cc1ccc(C(=O)N/N=C\c2cc3c(cc2Br)OCO3)cn1	-7.88% (inactive)
COc1ccc(C(=O)N/N=C/c2cc(Br)ccc2O)cc1OC	-6.16% (inactive)
O=C(N/N=C/c1cc([N+](=O)[O-])ccc1O)c1ccncc1	-34.5% (inactive)
O=C(NCC1CCCO1)C(=O)N/N=C/c1ccc(O)c(Cl)c1 (stereo not drawn)	11.2% (inactive)
COc1ccc(Br)cc1/C=N/NC(=O)C(c1ccncc1)N1CCOCC1 (stereo not drawn)	2.7% (inactive)
O=C(NCC1CCCO1)C(=O)N/N=C/c1cccc(Cl)c1 (stereo not drawn)	1.01% (inactive)
O=C(CNC(=O)c1ccncc1)N/N=C/c1cc(Br)ccc1O	2.02% (inactive)
Cc1ccc(/C=N/NC(=O)C(c2ccncc2)N2CCOCC2)cc1 (stereo not drawn)	3.83% (inactive)
COC(=O)c1ccc(N2CCN(C)CC2)c(NC(=O)COc2cccc(C)c2)c1	8.25% (inactive)
CC12CCC(=O)N1C(C(=O)Nc1ccccc1N1CCOCC1)CS2 (stereo not drawn)	1.95% (inactive)
O=C(CCCC(=O)Nc1ccc(Br)cc1)N/N=C/c1ccccc1	-7.56% (inactive)
CNC(=S)NN=C(C)CCCC(C)=NNC(=S)NC	-24.1% (inactive)
O=C1c2cccc([N+](=O)[O-])c2C(=O)N1C1CCCCC1	-11.8% (inactive)
CN1CCN(C(=O)CNC(=O)C23CC4CC(CC(C4)C2)C3)CC1	-0.78% (inactive)
O=C(N/N=C/c1cccnc1)c1cccc(Cl)c1	-19.1% (inactive)
O=C(N/N=C/c1coc2ccc(Cl)cc2c1=O)c1ccncc1	2.11% (inactive)
O=C(N/N=C/c1ccc(Cl)cc1Cl)c1ccncc1	-7.47% (inactive)
O=C(N/N=C/c1cc(Cl)ccc1O)c1ccc(Br)cc1	-2.86% (inactive)
COc1ccc(/C=C(\NC(=O)c2ccco2)C(=O)N2CCOCC2)cc1	10.3% (inactive)
CCN(CC)Cc1cc(C(C)(C)C)cc(N2CCOCC2)c1O	3.29% (inactive)
CCc1cc(=O)[nH]c(SCCc2ccccc2)n1	1.92% (inactive)
O=C(NC1CCCC1)C1CCCN1C(=O)Nc1ccccc1 (stereo not drawn)	7.61% (inactive)

SMILES	inhibition
CCOc1cccc(-c2c(C(=O)N/N=C(\C)c3ccncc3)nnn2-c2nonc2N)c1	0.12% (inactive)
CCOc1cccc(-c2c(C(=O)N/N=C(\C)c3cccnc3)nnn2-c2nonc2N)c1	-0.26% (inactive)
N=C1c2ccccc2CN1NC(=O)c1ccc(Br)o1	-1.62% (inactive)
Cc1ccc(Nc2c([N+](=O)[O-])ccc3nonc23)c(C)c1	24.2% (inactive)
O=[N+]([O-])c1cccc(Nc2c([N+](=O)[O-])ccc3nonc23)c1	11.8% (inactive)
COc1ccccc1CNC(=O)CSC1=NCCS1	-11.3% (inactive)
CSc1ccccc1OCc1cc(C(=O)NCCN2CCCC(O)C2)no1 (stereo not drawn)	14.2% (inactive)
CC(NC(=O)COC(=O)C12CC3CC(CC(Br)(C3)C1)C2)c1ccccc1 (stereo not drawn)	4.11% (inactive)
Cc1ccc(C(=O)N/N=C/c2c(O)ccc3ccccc23)cn1	-7.55% (inactive)
O=C(N/N=C/c1c(O)ccc2ccccc12)c1ccc(Br)o1	-3.25% (inactive)
O=C(N/N=C/c1cccc2ccccc12)c1cccnc1	-1.84% (inactive)
CCOc1ccc2ccccc2c1/C=N/NC(=O)c1ccncc1	-4.1% (inactive)
O=C(N/N=C\c1c(O)ccc2ccccc12)c1ccc(O)cc1	3.55% (inactive)
O=C(NN=Cc1c(O)ccc2ccccc12)c1ccc2c(c1)OCO2	3.47% (inactive)
O=C(N/N=C\c1c(O)ccc2ccccc12)c1cncc(Br)c1	-2.66% (inactive)
O=C(N/N=C/c1c(O)ccc2ccccc12)c1cccc(C(F)(F)F)c1	5.26% (inactive)
COc1ccc(-c2nnnn2-c2ccc(F)cc2F)cc1	-3.82% (inactive)
COP(=O)(OC)C1(O)C(=O)Nc2ccc(Br)cc21 (stereo not drawn)	-4.97% (inactive)
Nc1c(C(=O)NCc2ccc3c(c2)OCO3)nnn1Cc1ccc(Br)cc1	1.55% (inactive)
N#CC(Cc1ccccc1)(Cc1ccccc1)C(=O)NN	-3.45% (inactive)
COC1CCCCC1NS(=O)(=O)c1ccccc1 (stereo not drawn)	1.39% (inactive)
CC(=O)NC(c1ccc2ccccc2c1)c1ccc2cccnc2c1O (stereo not drawn)	23.8% (inactive)
CCCCC(=O)NC(c1cccc([N+](=O)[O-])c1)c1ccc2cccnc2c1O (stereo not drawn)	17.2% (inactive)
CC(=O)NC(c1ccc(C(C)C)cc1)c1ccc2cccnc2c1O (stereo not drawn)	-6.08% (inactive)
CC(C)C(=O)NC(c1cccc([N+](=O)[O-])c1)c1ccc2cccnc2c1O (stereo not drawn)	17.9% (inactive)

SMILES	inhibition
CC(C)C(=O)NC(c1ccco1)c1ccc2cccnc2c1O (stereo not drawn)	23.1% (inactive)
COc1ccc(C(NC(C)=O)c2ccc3cccnc3c2O)c(OC)c1 (stereo not drawn)	20.8% (inactive)
C=CCNC(=O)c1onc(CSc2ccc(F)cc2)c1C(=O)NCC=C	8.73% (inactive)
CCOCCc1nnc(NC(=O)C2CC(=O)N(c3ccc(OCC)cc3)C2)s1 (stereo not drawn)	-1.86% (inactive)
C[C@@H]1CC[C@@]2(O[C@H](CCO)C[C@H](O)[C@H]2O)O1	-1.57% (inactive)
CCCSc1nc(-c2ccccc2)cc(C(F)(F)F)c1C#N	-2.3% (inactive)
COc1ccc(N2CCN(C(=O)Cc3ncc(C(F)(F)F)cc3Cl)CC2)cc1	-8.89% (inactive)
O=C(O)c1ccc(NS(=O)(=O)c2ccc3c(c2)C2C=CCC2C(c2ccccc2F)N3)cc1 (stereo not drawn)	18.1% (inactive)
COc1ccc(NS(=O)(=O)c2ccc3c(c2)[C@H]2C=CC[C@H]2[C@@H](c2ccc(C(=O)O)cc2)N3)cc1	24.1% (inactive)
Cn1nnnc1SCC(=O)N1CCc2ccccc21	-9.92% (inactive)
O=C1/C(=C/c2ccncc2)N2CCC1CC2	-8.83% (inactive)
CC(C)CC(=O)Nc1nnc(SCC(=O)NCC2CCCO2)s1 (stereo not drawn)	-4.89% (inactive)
CCc1nnc(NS(=O)(=O)c2ccc(N/C=C\C(=O)c3ccc(C)cc3)cc2)s1	2.79% (inactive)
COC(=O)c1ccccc1NC(=O)CSc1ncccn1	-13.4% (inactive)
CC(=O)c1ccc(Nc2nc(C)cc(C)n2)cc1	0.38% (inactive)
Cc1cc(C)nc(NN2C(=O)C=CC2=O)n1	0.34% (inactive)
Cn1c(SCC(=O)Nc2nccs2)nnc1-c1ccncc1	2.71% (inactive)
CCOC(=O)C(C)Oc1cccc2c(=O)n(CC(=O)NCCc3ccccc3)ccc12 (stereo not drawn)	0.03% (inactive)
CC(C)C(OC(=O)c1cccs1)C(=O)NCc1ccc2c(c1)OCO2 (stereo not drawn)	-1.71% (inactive)
Cc1cccc(NC(=O)c2ccc3nccnc3c2)c1C	0.36% (inactive)
COc1cc(NC(=O)c2ccccc2F)c(OC)cc1NC(=O)CN1CCCCC1	-0.03% (inactive)
N/C(=N\OC(=O)Cc1ccccc1[N+](=O)[O-])c1ccccn1	-3.44% (inactive)
N/C(=N\OC(=O)Cc1ccccc1)c1ccccn1	-5.24% (inactive)
Cc1c(OC(C)C(=O)NCC(O)c2ccccc2)ccc2c3c(c(=O)oc12)CCC3 (stereo not drawn)	3.79% (inactive)
CNC(=O)c1c(NC(=O)c2ccc(S(=O)(=O)N3CCCCC3C)cc2)sc2c1CCN(C)C2 (stereo not drawn)	-4.17% (inactive)

SMILES	inhibition
Fc1ccc(-[n+]2nc(Nc3ccccc3)sc2-c2cccc(Cl)c2Cl)cc1	1.31% (inactive)
Fc1ccc(-[n+]2nc(Nc3ccccc3)sc2-c2c3ccccc3cc3ccccc23)cc1	10.5% (inactive)
CCc1ccc(Nc2n[n+](-c3ccccc3)c(-c3cccc(C)c3)s2)cc1	-15% (inactive)
CCc1ccc(Nc2n[n+](-c3ccccc3)c(-c3cccc(Cl)c3Cl)s2)cc1	-1.96% (inactive)
COc1ccc(S(=O)(=O)CCC(=O)N2CC(=O)N(CCc3ccccc3)C(=O)C2)cc1	-13.4% (inactive)
CSc1ncc(/C=C2/C(=O)NC(=O)N(C)C2=O)cn1	6.14% (inactive)
CC1Cc2ccccc2N1C(=O)c1ccc2c(c1)OCO2 (stereo not drawn)	-9.71% (inactive)
CCCOc1cccc(OCC(=O)Nc2nc3ccccc3[nH]2)c1	-2.2% (inactive)
CC(C)/C=C1\CC/C(=C\c2ccc(N(C)C)cc2)C1=O	-9.13% (inactive)
CN(C)c1ccc(/C=C2\CCC/C(=C\c3ccccc3)C2=O)cc1	-5.05% (inactive)
O=C1C(=O)N(CCCn2ccnc2)C(c2ccc(Cl)cc2)/C1=C(\O)c1ccc2c(c1)OCCO2 (stereo not drawn)	4.67% (inactive)
Cc1ccc(SCC(=O)NCCc2ccccc2)cc1	4.08% (inactive)
O=C(Nc1ccc2c(c1)OCO2)C1COc2ccccc2O1 (stereo not drawn)	-3.64% (inactive)
O=C(Nc1cc([N+](=O)[O-])c2[nH]c(=O)c3ccccc3c2c1)C(F)(F)F	1.69% (inactive)
c1ccc(CN2CCC(CNc3ncnc4ccccc34)C2)cc1 (stereo not drawn)	-2.71% (inactive)
O=C(Nc1nc(-c2ccccn2)cs1)C1CC1	15.6% (inactive)
CC1(c2ccccc2)NC(=O)N(CC(=O)Nc2nc(-c3ccccn3)cs2)C1=O (stereo not drawn)	17.7% (inactive)
O=C(Nc1nc(-c2ccccn2)cs1)C1CCCC1	-0.49% (inactive)
O=C(CCN1C(=O)C2CCCCC2C1=O)Nc1nc(-c2ccccc2)cs1 (stereo not drawn)	12.8% (inactive)
O=C(CN1C(=O)CCC1=O)Nc1nc(-c2ccc3ccccc3c2)cs1	-4.5% (inactive)
O=C(CN1C(=O)C2CCCCC2C1=O)Nc1nc(-c2ccc(F)cc2)cs1 (stereo not drawn)	-0.75% (inactive)
O=C(CC1CC2CCC1C2)Nc1nc(-c2ccccn2)cs1 (stereo not drawn)	-17.9% (inactive)
O=C(CN1C(=O)CCC1=O)Nc1nc(-c2cccs2)cs1	-13.6% (inactive)
